The source made the active and inactive calls. The calls were made as follows: active = hit-call score of the fitted dose curve at least 0.9, where 1 is the maximum; inactive = score below 0.9.
Experiments:
[1] = read-out: Tissue Factor, F3 (gene 2152); assay: BSK_CASM3C_TissueFactor: BioMAP Diversity Plus: CASM3C Assay for Tissue Factor Biomarker Activity (AID 2283052); settings: primary human coronary artery smooth muscle cells; actives raise or lower the signal;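 also: cell surface tissue factor protein level read by ELISA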
[2] = read-out: Interferon-gamma inducible Protein 10 (IP10), CXCL10 (gene 3627); assay: BSK_hDFCGF_IP10: BioMAP Diversity Plus: hDFCGF Assay for Interferon-gamma inducible Protein 10 (IP10) Biomarker Activity (AID 2283053); settings: primary human foreskin fibroblasts; actives raise or lower the signal
How it was run: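 Primary human foreskin fibroblasts exposed to chemicals for 24 h. IP-10 measured by ELISA; changes fitted bidirectionally against DMSO baseline.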

[3] = read-out: Urokinase-type plasminogen activator receptor (uPAR), PLAUR (gene 5329); assay: BSK_CASM3C_uPAR: BioMAP Diversity Plus: CASM3C Assay for Urokinase-type plasminogen activator receptor (uPAR) Biomarker Activity (AID 2283054); settings: primary human coronary artery smooth muscle cells; actives raise or lower the signal;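 also: cell-surface uPAR protein level quantified by ELISA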
[4] = read-out: Vascular cell adhesion molecule 1 (VCAM1), VCAM1 (gene 7412); assay: BSK_CASM3C_VCAM1: BioMAP Diversity Plus: CASM3C Assay for Vascular cell adhesion molecule 1 (VCAM1) Biomarker Activity (AID 2283055); settings: primary human coronary artery smooth muscle cells; actives raise or lower the signal;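 also: VCAM-1 protein level quantified by ELISA on the cells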
[5] = read-out: Collagen III, COL3A1 (gene 1281); assay: BSK_hDFCGF_CollagenIII: BioMAP Diversity Plus: hDFCGF Assay for Collagen III Biomarker Activity (AID 2283056); settings: primary human foreskin fibroblasts; actives raise or lower the signal
How it was run: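 Response relative to DMSO, fitted in both directions, reflects ELISA-measured collagen III in human primary skin fibroblasts 24 h after compound addition.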

[6] = read-out: Epidermal growth factor receptor (EGFR), EGFR (gene 1956); assay: BSK_hDFCGF_EGFR: BioMAP Diversity Plus: hDFCGF Assay for Epidermal growth factor receptor (EGFR) Biomarker Activity (AID 2283057); settings: primary human foreskin fibroblasts; actives raise or lower the signal
How it was run: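 Primary human foreskin fibroblasts (hDFCGF system), sampled 24 h after dosing; EGFR quantified by ELISA. Bidirectional fit relative to DMSO baseline; SRB total-protein staining in parallel cultures for cytotoxicity.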

[7] = read-out: Interleukin-8 (IL8), CXCL8 (gene 3576); assay: BSK_hDFCGF_IL8: BioMAP Diversity Plus: hDFCGF Assay for Interleukin-8 (IL8) Biomarker Activity (AID 2283058); settings: primary human foreskin fibroblasts; actives raise or lower the signal
How it was run: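 Fibroblast monolayers (human foreskin, hDFCGF) received test chemical for 24 h before ELISA detection of IL-8; either increases or decreases relative to DMSO count as activity.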

[8] = BSK_hDFCGF_Proliferation: Cell Proliferation Assessment in the BioMAP Diversity Plus: hDFCGF Assay (AID 2283059); settings: primary human foreskin fibroblasts;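 also: curves fitted for both rise and fall of signal versus DMSO baseline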
How it was run: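 This proliferation readout used SRB total-protein staining of human foreskin fibroblasts […], normalized to DMSO with bidirectional curve fitting.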

[9] = read-out: Macrophage colony-stimulating factor (MCSF), CSF1 (gene 1435); assay: BSK_hDFCGF_MCSF: BioMAP Diversity Plus: hDFCGF Assay for Macrophage colony-stimulating factor (MCSF) Biomarker Activity (AID 2283060); settings: primary human foreskin fibroblasts; actives raise or lower the signal
How it was run: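 fibroblasts (human foreskin, primary), 24 h post-dose; M-CSF by ELISA; bidirectional fit, DMSO = baseline.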

[10] = BSK_hDFCGF_SRB: Viability Assessment in the BioMAP Diversity Plus: hDFCGF Assay (AID 2283061); settings: primary human foreskin fibroblasts;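 also: cells exposed to compound for 24 h before the read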
How it was run: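 SRB-based viability read on primary human skin fibroblasts at 24 h: TCA fixation, 0.1% dye, 560 nm. Gain or loss of signal is fitted against the DMSO negative control.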

[11] = read-out: TIMP metallopeptidase inhibitor 1 (TIMP1), TIMP1 (gene 7076); assay: BSK_hDFCGF_TIMP1: BioMAP Diversity Plus: hDFCGF Assay for TIMP metallopeptidase inhibitor 1 (TIMP1) Biomarker Activity (AID 2283062); settings: primary human foreskin fibroblasts; actives raise or lower the signal
How it was run: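 Bidirectional curve fitting against DMSO baseline yielded this endpoint, based on ELISA detection of TIMP-1 in primary human foreskin fibroblasts exposed to compound for 24 h.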

[12] = read-out: Monokine induced gamma interferon (MIG), CXCL9 (gene 4283); assay: BSK_hDFCGF_MIG: BioMAP Diversity Plus: hDFCGF Assay for Monokine induced gamma interferon (MIG) Biomarker Activity (AID 2283063); settings: primary human foreskin fibroblasts; actives raise or lower the signal
How it was run: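 Endpoint derived by bidirectional fitting relative to DMSO; MIG quantified via ELISA in primary human foreskin fibroblasts harvested 24 h after dosing.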

[13] = read-out: Matrix Metallopeptidase 1 (MMP1), MMP1 (gene 4312); assay: BSK_hDFCGF_MMP1: BioMAP Diversity Plus: hDFCGF Assay for Matrix Metallopeptidase 1 (MMP1) Biomarker Activity (AID 2283064); settings: primary human foreskin fibroblasts; actives raise or lower the signal
How it was run: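 hDFCGF primary fibroblasts (human foreskin); chemical added; 24 h; MMP1 by ELISA; bidirectional fit vs DMSO.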

[14] = read-out: Vascular cell adhesion molecule 1 (VCAM1), VCAM1 (gene 7412); assay: BSK_hDFCGF_VCAM1: BioMAP Diversity Plus: hDFCGF Assay for Vascular cell adhesion molecule 1 (VCAM1) Biomarker Activity (AID 2283065); settings: primary human foreskin fibroblasts; actives raise or lower the signal;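 as to AC50: VCAM-1 protein level quantified by ELISA after 24 h chemical exposure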
How it was run: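 Measured after 24 h chemical treatment of primary human skin fibroblasts, VCAM-1 was detected by ELISA and concentration-response analysed in both directions versus DMSO vehicle.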

[15] = read-out: Plasminogen activator inhibitor-1 (PAI1), SERPINE1 (gene 5054); assay: BSK_hDFCGF_PAI1: BioMAP Diversity Plus: hDFCGF Assay for Plasminogen activator inhibitor-1 (PAI1) Biomarker Activity (AID 2283066); settings: primary human foreskin fibroblasts; actives raise or lower the signal
How it was run: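 Human foreskin fibroblast primary cells, 24 h chemical exposure; PAI-1 measured by ELISA. Bidirectional fitting relative to DMSO; parallel cultures stained with SRB for total protein to flag overt cytotoxicity.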

[16] = read-out: Intercellular Adhesion Molecule 1 (ICAM1), ICAM1 (gene 3383); assay: BSK_KF3CT_ICAM1: BioMAP Diversity Plus: KF3CT Assay for Intercellular Adhesion Molecule 1 (ICAM1) Biomarker Activity (AID 2283067); settings: primary human keratinocytes with fibroblasts; actives raise or lower the signal
How it was run: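 Bidirectional curve fitting against a DMSO baseline was applied to ICAM-1 ELISA signal from primary human skin co-cultures harvested 24 h after treatment, with SRB staining of parallel wells for overt cytotoxicity.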

[17] = read-out: Interferon-gamma inducible Protein 10 (IP10), CXCL10 (gene 3627); assay: BSK_KF3CT_IP10: BioMAP Diversity Plus: KF3CT Assay for Interferon-gamma inducible Protein 10 (IP10) Biomarker Activity (AID 2283068); settings: primary human keratinocytes with fibroblasts; actives raise or lower the signal
How it was run: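 Signal is secreted/surface IP-10 by ELISA in a human primary skin co-culture of keratinocytes and foreskin fibroblasts, taken 24 h post-dosing; DMSO served as negative control.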

[18] = BSK_KF3CT_SRB: Viability Assessment in the BioMAP Diversity Plus: KF3CT Assay (AID 2283069); settings: primary human keratinocytes with fibroblasts;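 also: total protein by sulforhodamine B staining as a cytotoxicity measure; fitted for both signal gain and loss against DMSO baseline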
How it was run: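 Keratinocytes co-cultured with foreskin fibroblasts (human primary); chemical added, 24 h; fix 10% TCA, stain 0.1% SRB, A560. Bidirectional fit vs DMSO.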

[19] = read-out: Interleukin-1 alpha (IL1a), IL1A (gene 3552); assay: BSK_KF3CT_IL1a: BioMAP Diversity Plus: KF3CT Assay for Interleukin-1 alpha (IL1a) Biomarker Activity (AID 2283070); settings: primary human keratinocytes with fibroblasts; actives raise or lower the signal
How it was run: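 Chemicals were dosed onto co-cultured human keratinocytes and foreskin fibroblasts, IL-1a was quantified by ELISA at 24 h, and activity was fitted in both directions relative to DMSO controls.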

[20] = read-out: TIMP metallopeptidase inhibitor 2 (TIMP2), TIMP2 (gene 7077); assay: BSK_KF3CT_TIMP2: BioMAP Diversity Plus: KF3CT Assay for TIMP metallopeptidase inhibitor 2 (TIMP2) Biomarker Activity (AID 2283071); settings: primary human keratinocytes with fibroblasts; actives raise or lower the signal
How it was run: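 Co-culture of human primary keratinocytes and foreskin fibroblasts, measured 24 h after chemical dosing. TIMP-2 quantified by ELISA and fitted in both directions relative to DMSO. Cytotoxicity checked in parallel cultures by SRB total-protein staining.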

Measured: AC50

O=C(NS(=O)(=O)/C=C/c1cccs1)c1ccc(F)cc1Br
active: [1] 0.061 µM | [2] 30.9 µM | [8] 6.17 µM | [19] 2.09 µM
inactive: all other assays above

CC1=C(C)S(=O)(=O)CCS1(=O)=O
inactive: all assays above

Nc1nc(=S)c2[nH]cnc2[nH]1
active: [5] 26.1 µM | [8] 14 µM | [13] 24.8 µM
not listed: [14]
inactive: all other assays above

CC(C)NCC(O)c1ccc(O)c(O)c1 (stereo not drawn)
active: [8] 26.4 µM
inactive: all other assays above

CCCCCCCCCC[N+](C)(C)[O-]
active: [20] 0.0209 µM
inactive: all other assays above

O=C1O[C@H]([C@H](O)CO)C(O)=C1O
inactive: all assays above

CC(C)c1cccc(C(C)C)c1
inactive: all assays above

Cc1cn([C@H]2C=C[C@@H](CO)O2)c(=O)[nH]c1=O
inactive: all assays above

Nc1nc(Cl)nc2c1ncn2[C@H]1C[C@H](O)[C@@H](CO)O1
active: [8] 0.147 µM | [9] 1.01 µM | [15] 10.2 µM
inactive: all other assays above

CC(C)COC(=O)CCCCC(=O)OCC(C)C
not listed: [13]
inactive: all other assays above

O=C(Oc1ccccc1)c1cccc(C(=O)Oc2ccccc2)c1
inactive: all assays above

CCCCC(CC)CO (stereo not drawn)
inactive: all assays above

CN(C)CCCN(C)CCCN(C)C
inactive: all assays above

O=C(O)CN(CC(=O)O)CC(=O)O
not listed: [13]
inactive: all other assays above

CS(=O)(=O)c1ccc([C@@H](C[C@H]2CCC(=O)C2)C(=O)Nc2cnccn2)cc1Cl
not listed: [13]
inactive: all other assays above

Cn1cnc2c1c(=O)[nH]c(=O)n2C
inactive: all assays above

CN(C)C(=O)NC1(c2ccccc2)CCN(CC[C@@]2(c3ccc(F)c(F)c3)CN(C(=O)c3ccccc3)CCO2)CC1
active: [8] 14.2 µM
inactive: all other assays above

O=C(O)CC(O)(CC(=O)O)C(=O)O
not listed: [13]
inactive: all other assays above

CC1(C)C(=O)NC(=O)N1CO
inactive: all assays above

CN(C)C(=O)NC1(c2ccccc2)CCN(CCC[C@]2(c3ccc(Cl)c(Cl)c3)CCCN(C(=O)c3ccccc3)C2)CC1
active: [8] 6.29 µM
inactive: all other assays above

O=C1c2c(O)cccc2Cc2cccc(O)c21
active: [2] 17.1 µM | [5] 30.7 µM | [9] 17.1 µM | [10] 7.76 µM | [12] 15.7 µM | [14] 20 µM | [16] 25.1 µM | [17] 28.8 µM | [19] 18.9 µM | [20] 20 µM
inactive: all other assays above

O=C1OC(c2ccc(O)cc2)(c2ccc(O)cc2)c2ccccc21
active: [5] 30.2 µM | [6] 20 µM | [8] 28 µM | [14] 31.2 µM | [19] 28.8 µM
not listed: [13] | [20]
inactive: all other assays above

CCCCCCCCCCCCCCOS(=O)(=O)O
inactive: [1] | [3] | [4]
active: [2] 8.52 µM | [5] 7.78 µM | [6] 12.2 µM | [7] 12.4 µM | [8] 5.36 µM | [9] 9.53 µM | [10] 10.1 µM | [11] 9.76 µM | [12] 7.52 µM | [13] 5.54 µM | [14] 7.85 µM | [15] 9.05 µM | [16] 16.2 µM | [17] 8.99 µM | [18] 8 µM | [19] 10.3 µM | [20] 7.76 µM

CCc1cc(C2=C(C(=O)O)N(c3ccccc3C(F)(F)F)S(=O)(=O)c3ccccc32)cc2c1OCO2
active: [5] 32.5 µM | [8] 15.5 µM | [13] 19.8 µM
inactive: all other assays above

CC(=O)OCC(COC(C)=O)OC(C)=O
inactive: all assays above

CCOCCOCCO
inactive: all assays above

C/C=C/C=C/C(=O)O
inactive: all assays above
